# Read-outs that look alike come from different tables or passages of the source.
# Tests used:
# [1] = tested on: BMPR1A; conditions: concentration: 1 μM, replicates: in singlicate; n = 1
# [2] = tested on: BMPR1B; conditions: concentration: 1 μM, replicates: in singlicate; n = 1
# [3] = tested on: BMPR2; conditions: concentration: 1 μM, replicates: in singlicate; n = 1
# [4] = tested on: BMX; conditions: concentration: 1 μM, replicates: in singlicate; n = 1
# [5] = tested on: BRAF; conditions: concentration: 1 μM, replicates: in singlicate; n = 1
# [6] = tested on: T1, BRK; conditions: concentration: 1 μM, replicates: in singlicate; n = 1
# T1 construct: gene PTK6
# [7] = tested on: BRSK1; conditions: concentration: 1 μM, replicates: in singlicate; n = 1
# [8] = tested on: BRSK2; conditions: concentration: 1 μM, replicates: in singlicate; n = 1
# [9] = tested on: BTK; conditions: n = 1
# [10] = tested on: BUB1; conditions: concentration: 1 μM, replicates: in singlicate; n = 1
# [11] = tested on: CAMK1B; conditions: concentration: 1 μM, replicates: in singlicate; n = 1
# [12] = tested on: CAMK1D; conditions: concentration: 1 μM, replicates: in singlicate; n = 1
# [13] = tested on: CAMK1G; conditions: concentration: 1 μM, replicates: in singlicate; n = 1
# [14] = tested on: CAMK1; conditions: concentration: 1 μM, replicates: in singlicate; n = 1
# [15] = tested on: CAMK2A; conditions: concentration: 1 μM, replicates: in singlicate; n = 1
# [16] = tested on: CAMK2B; conditions: concentration: 1 μM, replicates: in singlicate; n = 1
# [17] = tested on: CAMK2D; conditions: concentration: 1 μM, replicates: in singlicate; n = 1
# [18] = tested on: CAMK2G; conditions: concentration: 1 μM, replicates: in singlicate; n = 1
# [19] = tested on: CAMK4; conditions: concentration: 1 μM, replicates: in singlicate; n = 1
# [20] = tested on: CAMKK1; conditions: concentration: 1 μM, replicates: in singlicate; n = 1
# [21] = concentration: 1 μM, replicates: in singlicate
# 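Note: KINOMEscan kinase panel screen.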
smiles,measurement,setting,value
CS(=O)(=O)c1ccc(-c2c(-c3ncn[nH]3)sc(N3CCOCC3)c2C#N)cc1,%Inh,[1],17%
same,%Inh,[2],4%
same,%Inh,[3],12%
same,%Inh,[4],0%
same,%Inh,[5],12%
same,%Inh,[6],0%
same,%Inh,[7],100%
same,%Inh,[8],32%
same,%Inh,[9]; [21],0%
same,%Inh,[10],29%
same,%Inh,[11],25%
same,%Inh,[12],16%
same,%Inh,[13],11%
same,%Inh,[14],13%
same,%Inh,[15],14%
same,%Inh,[16],30%
same,%Inh,[17],6%
same,%Inh,[18],11%
same,%Inh,[19],18%
same,%Inh,[20],19%
Clc1cc(Cl)cc(Nc2ccnc(Nc3cc(Cl)cc(Cl)c3)n2)c1 [GSK175726],%Inh,[1],0%
same,%Inh,[2],0%
same,%Inh,[3],5%
same,%Inh,[4],26%
same,%Inh,[5],0%
same,%Inh,[6],21%
same,%Inh,[7],0%
same,%Inh,[8],0%
same,%Inh,[9]; [21],0%
same,%Inh,[10],10%
same,%Inh,[11],3%
same,%Inh,[12],10%
same,%Inh,[13],0%
same,%Inh,[14],7%
same,%Inh,[15],4%
same,%Inh,[16],0%
same,%Inh,[17],0%
same,%Inh,[18],8%
same,%Inh,[19],0%
same,%Inh,[20],10%
Cl.NC(=O)c1cccc(Nc2nccc(Nc3ccc(Oc4cccc(Cl)c4)c(Cl)c3)n2)c1 [GW659008],%Inh,[1],0%
same,%Inh,[2],0%
same,%Inh,[3],3%
same,%Inh,[4],14%
same,%Inh,[5],0%
same,%Inh,[6],69%
same,%Inh,[7],0%
same,%Inh,[8],0%
same,%Inh,[9]; [21],0%
same,%Inh,[10],36%
same,%Inh,[11],0%
same,%Inh,[12],17%
same,%Inh,[13],9%
same,%Inh,[14],25%
same,%Inh,[15],0%
same,%Inh,[16],0%
same,%Inh,[17],5%
same,%Inh,[18],16%
same,%Inh,[19],0%
same,%Inh,[20],0%
Cc1cc(-c2ccc3c(c2)CC[C@@H](N[C@@H](C)c2ccccc2)C3)cnc1N.Cl [GW412617],%Inh,[1],0%
same,%Inh,[2],0%
same,%Inh,[3],0%
same,%Inh,[4],50%
same,%Inh,[5],1%
same,%Inh,[6],22%
same,%Inh,[7],0%
same,%Inh,[8],0%
same,%Inh,[9]; [21],0%
same,%Inh,[10],17%
same,%Inh,[11],4%
same,%Inh,[12],13%
same,%Inh,[13],100%
same,%Inh,[14],23%
same,%Inh,[15],0%
same,%Inh,[16],0%
same,%Inh,[17],97.6%
same,%Inh,[18],21%
same,%Inh,[19],18%
same,%Inh,[20],12%
Cc1ccc(C(=O)Nc2ccc(Nc3ccnc4cc(-c5ccccn5)ccc34)cc2O)cc1.Cl [GW440146],%Inh,[1],0%
same,%Inh,[2],0%
same,%Inh,[3],0%
same,%Inh,[4],14%
same,%Inh,[5],0%
same,%Inh,[6],29%
same,%Inh,[7],0%
same,%Inh,[8],0%
same,%Inh,[9]; [21],46%
same,%Inh,[10],54%
same,%Inh,[11],13%
same,%Inh,[12],20%
same,%Inh,[13],0%
same,%Inh,[14],39%
same,%Inh,[15],0%
same,%Inh,[16],0%
same,%Inh,[17],0%
same,%Inh,[18],8%
same,%Inh,[19],0%
same,%Inh,[20],0%
NC(=O)c1nnc2ccccc2c1N,%Inh,[1],7%
same,%Inh,[2],10%
same,%Inh,[3],36%
same,%Inh,[4],90.1%
same,%Inh,[5],23%
same,%Inh,[6],9%
same,%Inh,[7],22%
same,%Inh,[8],0%
same,%Inh,[9]; 1 µM,43%
same,%Inh,[10],12%
same,%Inh,[11],0%
same,%Inh,[12],13%
same,%Inh,[13],7%
same,%Inh,[14],14%
same,%Inh,[15],0%
same,%Inh,[16],0%
same,%Inh,[17],7%
same,%Inh,[18],0%
same,%Inh,[19],0%
same,%Inh,[20],10%
Nc1ncnc2[nH]c(-c3ccccc3)nc12 [AH5015],%Inh,[1],0%
same,%Inh,[2],0%
same,%Inh,[3],0%
same,%Inh,[4],20%
same,%Inh,[5],6%
same,%Inh,[6],16%
same,%Inh,[7],1%
same,%Inh,[8],0%
same,%Inh,[9]; [21],1%
same,%Inh,[10],38%
same,%Inh,[11],29%
same,%Inh,[12],13%
same,%Inh,[13],0%
same,%Inh,[14],0%
same,%Inh,[15],0%
same,%Inh,[16],0%
same,%Inh,[17],0%
same,%Inh,[18],0%
same,%Inh,[19],0%
same,%Inh,[20],0%
Cl.c1ccc(-c2n[nH]cc2-c2ccnc(-c3ccc(CN4CCOCC4)cc3)c2)nc1 [GW776245],%Inh,[1],0%
same,%Inh,[2],52%
same,%Inh,[3],0%
same,%Inh,[4],13%
same,%Inh,[5],16%
same,%Inh,[6],0%
same,%Inh,[7],0%
same,%Inh,[8],21%
same,%Inh,[9]; [21],0%
same,%Inh,[10],0%
same,%Inh,[11],0%
same,%Inh,[12],27%
same,%Inh,[13],0%
same,%Inh,[14],22%
same,%Inh,[15],2%
same,%Inh,[16],5%
same,%Inh,[17],11%
same,%Inh,[18],13%
same,%Inh,[19],0%
same,%Inh,[20],26%
Cn1ccc2ncnc(Oc3ccc(Nc4nc5ccccc5[nH]4)cc3)c21,%Inh,[1],0%
same,%Inh,[2],0%
same,%Inh,[3],0%
same,%Inh,[4],0%
same,%Inh,[5],0%
same,%Inh,[6],0%
same,%Inh,[7],0%
same,%Inh,[8],2%
same,%Inh,[9]; [21],0%
same,%Inh,[10],0%
same,%Inh,[11],0%
same,%Inh,[12],0%
same,%Inh,[13],0%
same,%Inh,[14],0%
same,%Inh,[15],7%
same,%Inh,[16],5%
same,%Inh,[17],2%
same,%Inh,[18],0%
same,%Inh,[19],0%
same,%Inh,[20],14%

# Source: publication PMC5540273 (PLoS ONE, 2017)
